From PubChem
ERK AVP inh: inhibitors of vasopressin-stimulated ERK signaling pathway; AID 995; HEK293-V1b, vasopressin-stimulated pERK AlphaScreen; Potency, µM (top dose mostly 57.5 µM), most hits filed as inhibitors; 72,000 tested, 0.99% active; note: nearly all actives have a fitted effect of over 55% in size
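Overnight-seeded V1b-HEK293 cells in 1% FBS got compound, then vasopressin (25 nM final, 5 min, 37C), then lysis buffer. AlphaScreen detection of phospho-ERK; activity normalized to basal and full-stimulation controls.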
15-hLO inh: 15-hLO (ALOX15) enzyme inhibition; purified 15hLO-1, xylenol orange hydroperoxide absorbance; P16050; Potency, µM (series often up to 57.1 µM), most hits filed as inhibitors; 74,000 tested, 1.4% active; note: nearly all actives have a fitted effect of over 55% in size
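Purified human 15hLO-1 (40 nM final) in 25 mM Hepes pH 7.5, 0.01% Triton X-100 was preincubated with compound 15 min at room temperature, then reacted 6 min with 50 uM arachidonic acid; hydroperoxide detected by Fe-XO, 573/405 nm absorbance ratio.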
CRE Fsk mod: CRE-bla signaling modulation under forskolin stimulation; Potency, µM (highest dose often 38.2 µM), most hits filed as activators; CHO CRE-bla reporter (cAMP response element driving beta-lactamase), forskolin EC10, beta-lactamase ratio; 71,000 tested, 2.5% active; AID 662; active = well fitted activation curve with a large enough effect in the signal ratio, with a control signal flat, not every such curve was filed as active; inconclusive = small, poorly fitted or top-dose-only effect, or effect the other way, or a change in a side signal; the % refers to the signal ratio
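CRE-bla CHO cells stimulated with EC10 NKH 477 (water-soluble forskolin) and compound titrations, 3 h at 37C; beta-lactamase read with CCF4 after 2 h at room temperature. Activity from 460/530 nm emission ratio, AC50 values for positive or negative modulation.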
ALOX15B inhib: inhibitors of human 15-lipoxygenase 2 (ALOX15B); AID 881; 110,000 tested, 0.56% active; O15296; Potency, µM (series often up to 57.1 µM), most hits filed as inhibitors; purified 15hLO-2, xylenol orange hydroperoxide absorbance; note: nearly all actives have a fitted effect of over 60% in size
Target sequence (O15296 whole entry, looked up): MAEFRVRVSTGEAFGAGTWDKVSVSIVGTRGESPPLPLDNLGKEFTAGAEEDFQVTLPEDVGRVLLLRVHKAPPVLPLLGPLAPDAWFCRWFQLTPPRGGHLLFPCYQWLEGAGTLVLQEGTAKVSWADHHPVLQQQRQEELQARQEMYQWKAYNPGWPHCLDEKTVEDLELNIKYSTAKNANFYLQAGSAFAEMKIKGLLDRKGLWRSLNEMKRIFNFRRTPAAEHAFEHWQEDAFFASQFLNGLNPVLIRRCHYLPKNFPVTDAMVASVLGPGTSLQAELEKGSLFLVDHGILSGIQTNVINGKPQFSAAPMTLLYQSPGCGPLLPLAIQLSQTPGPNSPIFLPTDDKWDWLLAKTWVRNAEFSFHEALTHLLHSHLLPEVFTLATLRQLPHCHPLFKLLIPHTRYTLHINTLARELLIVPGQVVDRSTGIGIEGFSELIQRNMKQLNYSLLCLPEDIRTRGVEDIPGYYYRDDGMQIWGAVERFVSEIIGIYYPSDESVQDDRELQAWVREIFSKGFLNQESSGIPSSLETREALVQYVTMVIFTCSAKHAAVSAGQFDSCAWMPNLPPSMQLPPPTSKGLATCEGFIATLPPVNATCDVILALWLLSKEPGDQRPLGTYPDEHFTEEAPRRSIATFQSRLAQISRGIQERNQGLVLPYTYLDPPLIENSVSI
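Purified human 15hLO-2 (50 nM final) preincubated with compounds 15 min at room temperature in 25 mM Hepes pH 7.5, 0.01% Triton X-100, then 45 uM arachidonic acid added for 90 min; hydroperoxide detected via ferrous/xylenol orange, 573/405 nm absorbance ratio.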
Each line names hits and unclear results; the compound was inactive in the other large screens. The list is not random: actives were taken first. Their share in the collection is about 3.2%. Unless noted, calls come from the whole dose curve; as a rule, active = well fitted inhibition curve with a large enough effect; inconclusive = small, poorly fitted or top-dose-only effect; inactive = no such curve, though single readings can be large or run the other way.

CCCc1ccc(Oc2cn[nH]c2-c2ccc(O)cc2O)cc1	ERK AVP inh inconclusive, 15-hLO inh 3.2µM, CRE Fsk mod inconclusive
Cc1cc(N2CCOCC2)nc(SCC(=O)c2ccc(Cl)cc2)n1	CRE Fsk mod 10µM
O=c1[nH]cnc2scc(-c3ccccc3)c12	none (no result: ERK AVP inh, 15-hLO inh, CRE Fsk mod)
COC(=O)c1sccc1NC(=O)c1ccc(Br)o1	CRE Fsk mod 4µM
Cc1cnc(CNc2ncnc3ccc(-c4ccccc4C#N)cc23)cn1	none
CN(C)C(=O)c1ccc(-c2cc(N(C)Cc3ccco3)ncn2)cc1	none
Cc1cccc(-c2cc3nc4c(c(N5CCOCC5)n3n2)CCCC4)c1	CRE Fsk mod 2.5µM
CCOc1ccc2nc(NC(=O)CSc3nc4c(c(=O)n(C)c(=O)n4C)n3C(C)C)sc2c1	ERK AVP inh inconclusive, CRE Fsk mod 4µM
O=C(O)C[C@H](Cc1ccccc1Cl)C(=O)O	none
Cc1cccc(-c2cc3nc4c(c(N5CCCC(O)C5)n3n2)CCC4)c1 (configuration not stated)	CRE Fsk mod 13µM
O=C(O)c1cccc(C[C@H](Br)C(=O)O)c1	none
COC(=O)[C@@H]1[C@@H](O)[C@]2(O)c3ccccc3O[C@]2(c2ccccc2)[C@H]1c1ccccc1	none (no result: CRE Fsk mod, ALOX15B inhib)
CCOc1ccc(C2C(C#N)=C(N)SC(N)=C2C#N)cc1OCC	15-hLO inh inconclusive, CRE Fsk mod 7.9µM, ALOX15B inhib inconclusive
Cn1c(N)c(C(=O)NCc2ccccc2)sc1=S	15-hLO inh 12.6µM
COc1ccccc1N1CCN(S(=O)(=O)c2ccc3c4c(cccc24)C(=O)N3C)CC1	none
CCOC(=O)C(C)(C)[C@H](O)C(C)C	none
Cn1c2ccccc2c2ncn(Cc3ccco3)c(=O)c21	CRE Fsk mod 10µM
COC(=O)c1ccc(CC(=O)c2c(C)cc(O)cc2O)o1	15-hLO inh 25µM
COc1ccc(-c2c3c(=O)n(C)c(=O)n(C)c3cn2C2CCCCC2)cc1	ERK AVP inh 16µM, 15-hLO inh 25µM
N=c1c(C(=O)NCc2ccc(F)cc2)cc2c(=O)n3ccccc3nc2n1CC1CCCO1 (configuration not stated)	CRE Fsk mod 2µM
CSc1ncnc2nc[nH]c12	CRE Fsk mod 13µM (no result: ERK AVP inh, ALOX15B inhib)
c1ccc(N2CCN(c3nc4cc5c(cc4s3)OCO5)CC2)cc1	15-hLO inh 13µM
O=C(CCn1nc(-c2ccc(Cl)cc2)ccc1=O)N1CCN(c2ccccn2)CC1	CRE Fsk mod 4µM
Cc1[nH]c2ccccc2c1Cc1nnc(SCC(=O)NCc2ccco2)o1	ERK AVP inh inconclusive, 15-hLO inh 13µM
O=c1ccc2ccc(O)c(O)c2o1	15-hLO inh 25.1µM, ALOX15B inhib inconclusive
CC(C)(C)C(=O)COC(=O)c1cccc(NC(=O)c2ccco2)c1	none
CCOC(=O)C1=C(N)OC2=C(C(=O)CC(C)(C)C2)C1c1ccco1 (configuration not stated)	none
O=C(C[n+]1ccc2ccccc2c1)c1ccc2ccc3ccccc3c2c1	none
Cc1nc2nc(-c3ccco3)[nH]n2c(=O)c1Cc1ccccc1	15-hLO inh 16µM, CRE Fsk mod inconclusive
Cc1ccc(C2C(C#N)=C(N)Oc3cc4c(cc32)OCO4)cc1 (configuration not stated)	15-hLO inh inconclusive
CCOC(=O)COc1cccc2c(=O)n(CC(=O)N3CCc4ccccc43)ccc12	none (no result: ERK AVP inh)
Cc1nn(-c2ccccc2)c2[nH]c(=O)c(CNc3ccc(N4CCOCC4)cc3)cc12	15-hLO inh 13µM, CRE Fsk mod inconclusive, ALOX15B inhib 16µM
Cc1cccn2c(=O)c3cc(C#N)c(=N)n(Cc4cccnc4)c3nc12	none (no result: ALOX15B inhib)
CCCn1c(C)nc2c(N3CCC(N4CCN(C)CC4)CC3)nc(C)nc21	none
COc1ccc(OC2C=CC(C#Cc3ccc(F)cc3F)OC2CO)cc1 (configuration not stated)	none (no result: CRE Fsk mod, ALOX15B inhib)
COc1cc(-c2nc(-c3ccc(Br)o3)no2)cc(OC)c1OC	CRE Fsk mod 2.5µM
COc1ccc(OC)c(NC(=O)CSc2nc3ccccc3c(=O)n2CCNC(C)=O)c1	CRE Fsk mod 10µM (no result: ALOX15B inhib)
CC1CCCCN1CCNC(=O)c1cc2c(-c3ccccc3F)nn(C)c2s1 (configuration not stated)	none
COc1ccc(-c2nn3c(-c4cccc(C)c4)nnc3s2)cc1OC	ERK AVP inh inconclusive, CRE Fsk mod 2µM (no result: ALOX15B inhib)
CC(=O)OC[C@@H]1O[C@H](CCO/N=C(\C)CCN2CCCCc3nc(C)c(C)cc32)C=C[C@@H]1OC(C)=O	none (no result: CRE Fsk mod, ALOX15B inhib)
COc1ccc(-n2c(=O)c(-c3cc(F)cc(F)c3)nc3cnc(N(C)C)nc32)cc1	CRE Fsk mod inconclusive
Nc1c(C(=O)NC2CCCC2)c2nc3ccccc3nc2n1/N=C/c1ccco1	none (no result: ERK AVP inh, 15-hLO inh, CRE Fsk mod)
O=C(Nc1cccc(Cn2cccn2)c1)c1cc2c(s1)CCCC2	ERK AVP inh 20µM, CRE Fsk mod inconclusive
NC(=O)c1cc[n+](CC2=C(C(=O)[O-])N3C(=O)[C@@H](NC(=O)Cc4cccs4)[C@@H]3SC2)cc1	none
c1ccc(C2=NN[C@@H]3c4ccccc4-c4ccccc4N3C2)cc1	ERK AVP inh inconclusive, 15-hLO inh inconclusive
CCOC(=O)N1CCC(NC(=O)c2cc3c(-c4ccccc4F)nn(C)c3s2)CC1	ERK AVP inh 5µM
[O-][n+]1onc2c1CCC1N(O)C(c3ccccc3)CC21O (configuration not stated)	CRE Fsk mod 3.2µM
C#CCCCCCCCCCCCc1ccco1	15-hLO inh inconclusive (no result: CRE Fsk mod)
N#CC1=C2SCN(Cc3ccccc3)CN2C(=O)CC1c1ccc2c(c1)OCO2 (configuration not stated)	15-hLO inh 13µM, CRE Fsk mod inconclusive, ALOX15B inhib inconclusive
CCOC(=O)C1CCCN(C(=O)c2cc3nc(-c4cccc(OC)c4)cc(C(F)(F)F)n3n2)C1 (configuration not stated)	ERK AVP inh 16µM
COc1cc(-c2nnc(SCC(=O)c3cc(C)n(CC4CCCO4)c3C)o2)cc(OC)c1OC (configuration not stated)	CRE Fsk mod 4µM
Cc1nc(N2CCC(C)CC2)c2oc3ccccc3c2n1	CRE Fsk mod inconclusive
CCCCCCCCCCCCC1CO1 (configuration not stated)	none
N#CC1=C(N)SC(N)=C(C#N)C1c1cccc(Oc2ccccc2)c1	15-hLO inh 5µM, CRE Fsk mod inconclusive, ALOX15B inhib inconclusive
CCN1C(=O)/C(=C2/C=CC=CN2C)OC1=S	CRE Fsk mod inconclusive
CC(C)(C)c1ccc(O)c(CN(Cc2cc(C(C)(C)C)ccc2O)c2ccccc2)c1	CRE Fsk mod inconclusive
COc1ccc2[nH]c(O)c(NC(C)=O)c2c1	ERK AVP inh inconclusive, CRE Fsk mod 0.4µM
O=C1CCCCC2CCCCN12 (configuration not stated)	none (no result: ERK AVP inh, 15-hLO inh, CRE Fsk mod)
c1cnc(N2CCN(Cc3ccc4c(c3)OCO4)CC2)nc1	none
CCOC(=O)CSc1nc2ccc(N3CCOCC3)cc2c(=O)n1Cc1ccc2c(c1)OCO2	15-hLO inh 20µM, CRE Fsk mod inconclusive
Cc1cccn2c(=O)c3cc(C#N)c(=O)n(Cc4cccnc4)c3nc12	CRE Fsk mod 6.3µM
COc1ccccc1-c1nnc2sc(-c3cnccn3)nn12	CRE Fsk mod inconclusive
Cc1ccccc1C(=O)NCc1ccncc1	ERK AVP inh 25µM
